Data from PubChem BioAssay (NCI).
This is part of a sample that, as a whole, favours compounds with a hit. Of some 83,000 tested, about 20% had one in any assay.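 Testing used 96-well plates and a 48-hour single-concentration exposure. Example: -40 means 40% of the starting cells died.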 Values without a mark were called inactive. Calls of active or inactive are those of the source. The calls were made as follows: active = growth percent below 10; inactive = the rest.

What was measured:
Assay in all cases: NCI-60 one-dose screen, 48 h (100 = growth as untreated, 0 = no growth, -100 = all killed)
Details in all cases: 10 µM
[1] = tested on: HT29 colon
[2] = tested on: SNB-75 CNS
[3] = tested on: SNB-19 CNS
[4] = tested on: U251 CNS
[5] = tested on: PC-3 prostate
[6] = tested on: SK-MEL-5 melanoma
[7] = tested on: UACC-62 melanoma
[8] = tested on: LOX IMVI melanoma
[9] = tested on: SK-MEL-28 melanoma
[10] = tested on: SK-MEL-2 melanoma
[11] = tested on: SN12C renal
[12] = tested on: UO-31 renal
[13] = tested on: TK-10 renal
[14] = tested on: ACHN renal
[15] = tested on: CAKI-1 renal
[16] = tested on: A498 renal
[17] = tested on: CCRF-CEM leukemia
[18] = tested on: MOLT-4 leukemia
[19] = tested on: SR leukemia

SMILES	growth [1]	growth [2]	growth [3] [%]	growth [4]	growth [5]	growth [6]	growth [7]	growth [8]	growth [9]	growth [10]	growth [11]	growth [12]	growth [13]	growth [14]	growth [15]	growth [16]	growth [17]	growth [18]	growth [19]
COc1ccc(NC(=O)Cc2nc3nc4sc(C)c(C)c4c(=O)n3[nH]2)cc1	94.1%	101%	105	91.2%	95.9%	86.7%	107%	89.7%	115%	103%	106%	83.1%	115%	107%	98%	122%	90.4%	99.4%	99.1%
COc1ccc(-c2nc(-c3nc4cc(Cl)c(Cl)cc4[nH]3)c3ccccn23)cc1	51.4%	-29.1% (active)	50.5	22.6%	57%	48.3%	88.9%	43.6%	62.2%	58.1%	81.8%	36%	2.57% (active)	28.5%	43.5%	41.5%	79.1%	77.3%	45.6%
O=C(O)CC(Cl)C(Cl)CC(=O)O (stereo not drawn)	101%	103%	103	98.6%	98.1%	108%	100%	94%	107%	107%	102%	81.1%	95.7%	103%	91.6%	105%	89.9%	97.1%	0.349% (active)
CCN(CC)CCCC(C)Nc1ccc2ccc(Cl)cc2n1 (stereo not drawn)	86.1%	77%	104	92.7%	90.5%	97.7%	103%	95%	106%	117%	88.8%	85.8%	100%	98.5%	104%	92.3%	102%	96.5%	96.4%
Nc1c(C(=O)Nc2ccccc2)sc2nc3c(cc12)CCCC3	10.1%	20.6%	64	21.7%	25.4%	31.8%	47.8%	53.3%	56%	51.5%	40.1%	44.7%	71.7%	51.5%	26.7%	-8.95% (active)	13.1%	15.7%	10.8%
COc1ccc(-c2nsc3c2NC(=O)CC3c2ccc(F)cc2)cc1 (stereo not drawn)	4.71% (active)	63.5%	72.5	33.6%	39.1%	20.5%	51.2%	44.4%	57.5%	-11.7% (active)	51.6%	48.7%	38.5%	47.1%	24.3%	53.8%	45.3%	21.7%	3.34% (active)
O=[N+]([O-])c1ccc(Oc2cc(Cl)c(Cl)cc2Cl)c(C(F)(F)F)c1	105%	89.4%	111	97.9%	92.1%	96%	97%	99.2%	101%	94.3%	103%	80.2%	115%	96.8%	92.3%	90.5%	93.5%	87.5%	100%
Nc1c(C(=O)Nc2cccc(F)c2)sc2nc3c(cc12)C(=O)CCC3	16.7%	24.9%	48.9	32.1%	20.7%	43.2%	43.4%	46.5%	49.7%	43.3%	37.4%	56.1%	85.5%	53.6%	28%	-12.1% (active)	17.9%	66.3%	16.1%
O=C(Nc1cccc(-n2cc(-c3ccncc3)c(-c3cc(O)cc(Cl)c3)n2)c1)Nc1ccc(Cl)c(C(F)(F)F)c1	35.3%	24.1%	44.5	-26.5% (active)	5.34% (active)	23.8%	-1.44% (active)	2.08% (active)	-13.5% (active)	-37.9% (active)	34.6%	18.5%	25.9%	21.3%	29.1%	21.5%	9.31% (active)	-18% (active)	-30.6% (active)
CCCCCCCCN(CCCCCCCC)CCCCCCCCCN1CCCc2cc(OC)ccc21	84.8%	84.5%	98.3	90.7%	85.2%	109%	86.8%	88.6%	101%	101%	82.7%	80.4%	117%	96.5%	99.3%	96%	85.8%	85.8%	77.5%
O=C1/C(=C\c2ccc(F)cc2)CN(C(=O)c2ccccc2)C/C1=C\c1ccc(F)cc1	-50.9% (active)	48.1%	61.3	-25% (active)	22.1%	34.3%	4.27% (active)	-55.9% (active)	34.8%	54.8%	14.1%	38.7%	79.7%	24.3%	21.3%	52.3%	-12.6% (active)	4.36% (active)	-15.1% (active)
C[C@]12CC[C@@H]3c4ccc(O)cc4C[C@@H](O)[C@H]3[C@@H]1CC[C@@H]2O	102%	87.8%	108	96.1%	90.2%	96%	97.1%	97.3%	117%	110%	100%	86.5%	111%	105%	87.6%	79.6%	103%	109%	91.4%
CN(C)CC(O)c1ccc2cc(Br)c3ccccc3c2c1 (stereo not drawn)	22%	41.8%	64.7	56.4%	49%	62.3%	-64.8% (active)	28.9%	32.7%	102%	53.9%	57.6%	81.8%	17.2%	73.1%	23.9%	57.9%	31%	4.67% (active)
Cn1c(C(N)=O)cc2c1-c1nc(Nc3ccccc3)ncc1CCC2	70%	35.6%	58.4	26.9%	59.5%	72.1%	37.1%	40.5%	68.7%	46%	28%	12.5%	23.7%	25.6%	23.5%	-43.8% (active)	43.5%	42.3%	17.3%
CC(=O)c1cc(Cl)ccc1O	106%	95.4%	113	107%	91.1%	103%	108%	102%	109%	110%	110%	78.3%	98.9%	99.8%	107%	100%	100%	101%	104%
C#Cc1ccc(-n2c(/C=C/c3ccc(O)c(OC)c3)nc3ncccc3c2=O)cc1	112%	55.9%	96.2	94.1%	81.2%	94.2%	104%	93.5%	97.9%	85.7%	98.4%	73.9%	139%	97.3%	96%	94%	91.4%	86.1%	80.9%

SMILES	growth [1]	growth [2]	growth [3] [%]	growth [4]	growth [5]	growth [6]	growth [7]	growth [8]	growth [9]	growth [10]	growth [11]	growth [12]	growth [13]	growth [14]	growth [15]	growth [16]	growth [17]	growth [18]	growth [19]
COc1ccc2c(c1OC)O/C(=C\c1ncc([N+](=O)[O-])n1C)C2=O	-20.8% (active)	76.6%	66.2	55.2%	60.2%	-66.5% (active)	0.211% (active)	0.891% (active)	-38% (active)	-58.9% (active)	11.8%	-42.8% (active)	14.7%	-2.65% (active)	-27.5% (active)	68.8%	4.93% (active)	1.01% (active)	6.02% (active)
O=C(Nc1ccncc1)C(=O)c1cn(S(=O)(=O)c2cccc3ccccc23)c2ccccc12	42.7%	76.5%	80.5	80.7%	68.5%	68%	63.7%	61.5%	95.3%	68.2%	92%	58.5%	88.3%	87.2%	60.4%	80%	59.5%	69%	21.2%
Nc1ccccc1NC(=O)CCCCC(=O)Nc1ccc2c(c1)/C(=C/c1ccc[nH]1)C(=O)N2	67.2%	16.9%	76.4	48.5%	81.6%	87.7%	58%	85.2%	86.1%	46.2%	66.9%	72.2%	68.2%	92.7%	81.6%	-5.06% (active)	50.7%	47.7%	62.7%
COc1ccc(C2=Nc3c(C)nn(-c4ccccc4)c3NC(c3ccc(Oc4ccnc5cc(Cl)ccc45)c(OC)c3)C2)cc1 (stereo not drawn)	56.2%	62.3%	78.6	86.7%	54.8%	89.4%	75.9%	89.3%	95.1%	90.9%	72.5%	53%	129%	76.4%	70.8%	54.2%	71.2%	51.4%	-0.699% (active)
CSc1nn(-c2ccccc2)c2ncnc(Oc3ccccc3)c12	87.3%	70.1%	93.9	86%	98%	97%	101%	98.4%	111%	80.6%	86.2%	7.79% (active)	106%	106%	88.7%	138%	89.6%	97.3%	84%
COc1cc(/C=C2\CCCC3=C2N=C2SC=NN2C3c2cc(OC)c(OC)c(OC)c2)cc(OC)c1OC (stereo not drawn)	3.26% (active)	19.7%	46.4	8.08% (active)	66.4%	16.3%	-51.7% (active)	-36.9% (active)	42.5%	89.3%	7.13% (active)	36%	17.5%	15.3%	9.47% (active)	24.5%	2.74% (active)	-2.28% (active)	7.88% (active)
C#Cc1ccc(-n2c(/C=C/c3cc(OC)cc(OC)c3)nc3ncccc3c2=O)cc1	100%	55%	98	72%	68.5%	60.7%	85.8%	76.2%	96.7%	53.7%	81.8%	87.6%	81.6%	67.1%	95.8%	91.9%	69%	58.3%	44.8%
CC1(C)Cc2c(sc3ncn4nc(-c5ccc(O)cc5)nc4c23)CO1	111%	35.5%	79.9	60.6%	44.4%	56.7%	82.5%	75%	73.5%	84.7%	63.5%	44.3%	56.4%	67.6%	76.7%	-9.39% (active)	70.5%	69.4%	22.8%
COc1ccc(/C=C2/CN(C(=O)c3ccccc3F)C/C(=C\c3ccc(OC)cc3)C2=O)cc1	-82.5% (active)	68.9%	77	9.44% (active)	52%	48.6%	56.5%	-54.5% (active)	69.4%	94.1%	65.7%	46.1%	130%	65.2%	67.6%	122%	4.22% (active)	23.5%	-23.2% (active)
Nc1c(C(=O)Nc2cccc(Br)c2)sc2nc3c(cc12)C(O)CCC3 (stereo not drawn)	5.13% (active)	31.2%	62.2	19.3%	23%	31.6%	48.9%	46.2%	63.2%	58.7%	37.3%	31.9%	56.7%	51.4%	25.6%	-8.73% (active)	12.2%	14%	3.95% (active)
COc1ccc(-c2nc(-c3nc4cc(Cl)c(F)cc4[nH]3)c3ccccn23)cc1	31.5%	66.2%	55.5	62.5%	34.6%	59.4%	74.5%	65.9%	91.8%	50%	66.3%	28%	64.7%	79.1%	67.1%	32.4%	35.6%	43.4%	33.7%
COc1ccc(-c2nc3ccccn3c2-c2nnc(-c3cc(OC)c(OC)c(OC)c3)o2)cc1	70.4%	59.9%	44.5	45.8%	98.2%	44.7%	68.5%	78.1%	83.6%	92.1%	69.7%	77.7%	77.9%	49.4%	80.1%	48.2%	88.4%	92.1%	37.7%
O=C(C[P+](c1ccccc1)(c1ccccc1)c1ccccc1)C[P+](c1ccccc1)(c1ccccc1)c1ccccc1	-77.3% (active)	-22.6% (active)	20.3	-91.8% (active)	-77.7% (active)	-88.9% (active)	-79.6% (active)	-87.2% (active)	-42% (active)	-79.8% (active)	-45.9% (active)	-98.2% (active)	-94.1% (active)	-99.4% (active)	-96.1% (active)	-93.8% (active)	-24% (active)	-28.9% (active)	-19.6% (active)
O=C1/C(=C\c2ccccc2)CN(C(=O)c2ccccc2)C/C1=C\c1ccccc1	-48.5% (active)	49.7%	55.2	-32.6% (active)	6.58% (active)	-22.8% (active)	-1.94% (active)	-80.3% (active)	-7.74% (active)	58.6%	5.88% (active)	43%	69.8%	3.54% (active)	33.3%	45.1%	-0.797% (active)	2.87% (active)	-33% (active)
O=C1/C(=C\c2ccc(Cl)cc2)CN(C(=O)c2ccccc2)C/C1=C\c1ccc(Cl)cc1	-84.9% (active)	51.4%	68.2	-74% (active)	25.8%	66.8%	34.6%	-51.8% (active)	59.7%	87.1%	36.8%	2.38% (active)	94.7%	47.4%	32.4%	84.2%	11.2%	21.5%	-20.1% (active)
Cc1[nH]nc2c1C(c1cnn(C)c1)C(C#N)=C(N)O2 (stereo not drawn)	114%	73.6%	98.2	102%	91.2%	105%	111%	94.9%	110%	93.8%	103%	81.3%	102%	104%	102%	69.9%	101%	98.6%	89.3%
